Measured values reported in PubChem BioAssay.

experiment: basal MM1S mitochondrial membrane potential changes, profiling panel, cell-based, JC-1 fluorescence, 24 h, 100 nL compound (AID 1170); conditions: higher = more signal; also: test concentration not given here

In order of rising z-score:
1. [N-]=[N+]=Nc1ccccc1C[C@]1(C(=O)N2CCOCC2)N=C(c2ccc(OCCCO)cc2)O[C@H]1c1ccccc1N=[N+]=[N-]  -2.03
2. CCCNC(=O)[C@@]1(Sc2ccc(C)cc2)CC(=O)N(Cc2ccccc2Cl)[C@@H]1c1ccc(CO)cc1I  -1.87
3. Cc1ccc(S[C@]2(C(=O)NCCCN(C)C)CC(=O)N(C3Cc4ccccc4C3)[C@@H]2c2ccc(CO)cc2I)cc1  -1.09
4. CN1C(=O)C2C(C3CC3)C=C3CN(Cc4cccc(Cl)c4)[C@@H]([C@@H](O)Cc4ccccc4)C3C2C1=O (some centres not stated)  -0.939
5. C[C@]1(C(=O)O)c2ccccc2C(=O)N(Cc2cc(F)cc(C(F)(F)F)c2)[C@H]1c1ccc(CO)cc1  -0.703
6. CC(C)c1nc2cc(Br)ccc2c(=O)o1  -0.259
7. C=CCN1Cc2ccccc2[C@H]2OC(c3ccc(OCCCO)cc3)=N[C@@]2(CCS(=O)(=O)c2ccccc2)C1=O  -0.0644
8. CCCCC(O)C1C=CC2C(=O)N(c3ccccc3)C(=O)C2N1Nc1ccc(C#N)cc1 (configuration not stated)  -0.0525
9. CC(C)=CCCC(C)=CC(O)C1C=CC2C(=O)NC(=O)C2N1Nc1ccccn1 (configuration not stated)  0.0809
10. CN(C)CCCC[C@@H]1NC(=O)[C@H]2C[C@@H](C(=O)O)[C@@H](c3ccc(O)cc3)N2C1=O  0.38
11. NC(=O)N1C(=O)C2C(C1=O)C1C=C(CCCO)C2C(c2ccc(CN3CCCC3)cc2)N1Cc1sc2ccccc2c1Cl (configuration not stated)  0.423
12. C=CCC(OC(C)=O)[C@@H]1[C@@H](N(Cc2ccc(-c3cccc(C(F)(F)F)c3)o2)C(=O)c2ccc(-c3ccccc3)cc2)c2cc(OCCCO)ccc2N1C(=O)c1ccc2ccccc2c1 (some centres not stated)  0.681
